This is one part of a sample in which hits are shown more often than they occur.
SARS PLpro yeast: inhibitors of SARS-CoV papain-like protease in yeast; 330,000 tested, 0.19% active; S. cerevisiae expressing SARS-CoV PLpro, growth rescue; Potency, µM (titrated, usually from 32.9 µM), usual class: activators; note: nearly all actives have a fitted effect of over 55% in size
TbPYK inhibitor: blocks Trypanosoma brucei pyruvate kinase; Q57TT1; TbPYK enzyme, Kinase-Glo Plus ATP luminescence, 45 min; Potency, µM (titrated, usually from 76.8 µM), most hits filed as inhibitors; 410,000 tested, 0.12% active; AID 624173; active = well fitted curve in the direction sought with a large enough effect; inconclusive = small, poorly fitted or top-dose-only effect, or another doubt; inactive = no such curve, though single readings can be large; an effect the other way counts as inactive or inconclusive; note: nearly all actives have a fitted effect of over 50% in size
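Activity of T. brucei pyruvate kinase was followed by Kinase-Glo Plus luminescence after the enzyme reacted 45 min at room temperature with 130 uM ADP (final) and substrate. Test compounds were added before ADP at multiple concentrations.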
Shiga inhibitor: blocks Shiga toxin action in Vero cells. Vero cells, Shiga toxin protein synthesis inhibition reporter. inhibition, % at 38.7 µM. 290,000 tested, 9.2% active. AID 2315; in the data active = inhibition mostly above about 28%, no sharp cut-off; inactive = mostly below about 43%
Cycloheximide cs: affects cycloheximide protein synthesis inhibition readout, counter-screen. cell reporter, cycloheximide protein synthesis inhibition counterscreen. max response, %. 300,000 tested, 12% active. AID 2314; in the data active = max response mostly above about 13%, no sharp cut-off; inactive = mostly below about 14%; note: read at 38.3 µM for the half of the compounds with a filed dose
LmPK inhibitor: LmPK (Leishmania mexicana) enzyme inhibition; purified LmPK, Kinase-Glo ATP luminescence, 1 h; Potency, µM (series often up to 57.5 µM), most hits filed as inhibitors; 290,000 tested, 0.37% active; active = well fitted curve in the direction sought with a large enough effect; inconclusive = small, poorly fitted or top-dose-only effect, or another doubt; inactive = no such curve, though single readings can be large; an effect the other way counts as inactive or inconclusive
Target sequence (Q27686 whole entry, looked up): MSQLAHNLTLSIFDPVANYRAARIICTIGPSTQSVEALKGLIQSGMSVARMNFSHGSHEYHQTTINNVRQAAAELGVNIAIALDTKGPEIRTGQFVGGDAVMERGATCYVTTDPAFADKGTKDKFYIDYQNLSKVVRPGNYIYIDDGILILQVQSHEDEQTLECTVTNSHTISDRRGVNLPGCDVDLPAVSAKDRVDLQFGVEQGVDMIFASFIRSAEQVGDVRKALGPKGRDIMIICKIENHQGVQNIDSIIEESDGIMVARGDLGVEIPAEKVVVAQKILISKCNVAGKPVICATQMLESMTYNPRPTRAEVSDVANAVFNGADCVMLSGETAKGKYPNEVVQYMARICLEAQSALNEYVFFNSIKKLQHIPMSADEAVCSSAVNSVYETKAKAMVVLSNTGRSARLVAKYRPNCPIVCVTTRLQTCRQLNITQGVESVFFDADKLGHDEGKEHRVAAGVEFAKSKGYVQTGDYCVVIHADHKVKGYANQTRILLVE
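ATP generated from ADP (0.1 mM) and PEP (0.5 mM) by 0.1 nM LmPK over 1 h at room temperature (pH 7.2 imidazole buffer) was detected by coupled luciferase luminescence. Values were normalized to uninhibited and no-enzyme wells.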
NS1 inh: influenza NS1 inhibition; Potency, µM (series often up to 46.1 µM); 270,000 tested, 0.4% active; AID 2326; note: actives are rising curves; nearly all actives have a fitted effect of over 50% in size
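Growth recovery, yeast-based: influenza A NS1 expressed in S. cerevisiae causes slow growth, and suppressors are detected by OD600. The parent strain without NS1 is used as positive control.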
Numbers stand for hits; 0 = inactive; ? = inconclusive; - = not tested or not shown; [ ] = remark or other dose. Unless noted, calls come from the whole dose curve.

SMILES	SARS PLpro yeast	TbPYK inhibitor	Shiga inhibitor	Cycloheximide cs	LmPK inhibitor	NS1 inh
Cc1cc(C)c2nc(Cl)c(CN(Cc3ccco3)C(=O)Nc3ccccc3C)cc2c1	0	0	0	0	0	?
CCCCS/C(N)=N/N=C/c1cc(C)ccc1O	0	0	82.2	44.4	0	0
Cc1ccc(NC(=O)N2CCC(C(N)=O)CC2)cc1	0	0	0	0	0	0
O=[N+]([O-])c1ccc2nc(-c3ccccc3[N+](=O)[O-])[nH]c2c1	0	0	0	26.3	0	-
CC(C)(C)C(=O)c1cn(CC(=O)NCc2ccco2)c2ccccc12	0	0	96.3	36.0	0	0
COc1cc(CN2CCC(n3nccc3NC(=O)CCCc3ccccc3)CC2)ccc1F	0	0	0	0	0	?
O=C(CCc1nnc(-c2ccc3c(c2)OCO3)o1)NC(c1ccccn1)C(F)(F)F (stereo not drawn)	0	0	64	38	0	0
Cc1ccc(Cc2cc(C)n[nH]c2=O)cc1	0	0	0	0	0	0
CCCNC(=O)CCn1cc(-c2ccc(OC)cc2)nc1-c1ccncc1	0	0	0	0	0	0
CC(=O)Nc1nc(-c2ccc3c(c2)CC(C)N3C(=O)C2CC2)c(C)s1 (stereo not drawn)	0	0	65	20	0	0
Cc1cccc(C(=O)O/N=C(\N)CS(=O)(=O)c2ccccc2)c1	0	0	0	15.6	0	0
Cc1ccc(-c2nnn3c2nc(NC(C)C)c2ccccc23)cc1	0	0	0	14	0	0
Cc1ccc(NC(=O)[C@@H](c2ccccc2)N2Cc3ccccc3C2=O)cc1	-	0	-	-	-	-
COc1cc(/C=N\Nc2nncn2N)ccc1OC(C)=O	0	0	0	17.0	0	0
CCC(=O)Nc1sc2c(c1C#N)CCCCC2	0	0	72	36	0	0
COc1ccc(-c2csc(C3=C(O)CN(C(C)C)C3=N)n2)cc1OC	0	0	0	0	0	0
Cc1ccc(OCC(=O)Nc2cccc3ccc(C)nc23)c(C)c1	-	0	-	-	-	-
CC(C)(OC(=O)c1cccs1)c1cc2ccccc2c(=O)o1	0	0	-	-	-	-
CCOc1ccc(C(=O)Nc2cccc3cccnc23)cc1	0	0	0	0	0	0
O=C(N=Nc1c(O)[nH]c2ccccc12)c1ccc2c(c1)OCO2	0	0	0	27	0	-
O=C(NCCc1ccccc1)N1CCCC(CNS(=O)(=O)Cc2ccccc2)C1 (stereo not drawn)	0	0	0	14	0	0
COc1ccc(Cl)cc1-c1cc(C(=O)NCc2ccco2)[nH]n1	-	0	-	-	-	-
O=C(CSc1ccccn1)Nc1ccc2c(c1)CCC2	0	0	-	-	-	-
Cc1ccc(C(=O)CSc2ncc3c(n2)-c2ccccc2N(Cc2ccc(Cl)cc2)S3(=O)=O)cc1	-	0	-	-	-	-
O=C1Nc2ccccc2S/C1=C/c1cccs1	0	0	62	28	0	0
SMILES	SARS PLpro yeast	TbPYK inhibitor	Shiga inhibitor	Cycloheximide cs	LmPK inhibitor	NS1 inh
CC(C)(C)NCC(O)COc1ccc(NC(=O)NC2CCCCC2)cc1 (stereo not drawn)	-	0	-	-	-	-
C=CCn1c(=O)c2ccccc2n2c(SCC(C)=O)nnc12	0	0	0	0	0	0
Cc1cc(Nc2ccccc2O)c2ccccc2n1	0	0	0	0	0	0
O=C(CSc1nnc(NC(=O)c2ccc(F)cc2)s1)NCc1ccco1	0	0	45	29	0	0
O=C(Cc1ccc(Nc2nc3ccc(Br)cc3[nH]2)cc1)NCCc1cccs1	0	0	0	15	0	0
COC(=O)c1ccc(N2CCN(CC(=O)c3ccc(-c4ccccc4)cc3)CC2)c([N+](=O)[O-])c1	0	0	60	85	0	0
CC1=NN(c2ccccc2)C(=O)/C1=C/c1cccc(C)c1	0	0	0	0	0	0
CN1CCN(CCc2nc3cc(NC(=O)c4ccco4)ccc3n2C)CC1	0	0	0	0	0	0
O=C(CCN1C(=O)c2ccccc2S1(=O)=O)NCc1ccccc1	0	0	-	-	-	-
CCOc1ccc(NC(=O)c2cc3c(-c4ccccc4F)nn(C)c3s2)cc1	-	0	-	-	-	-
CC1(c2ccc(OC(F)F)cc2)NC(=O)N(CC(=O)Nc2ccccc2)C1=O (stereo not drawn)	0	0	72	19	0	0
COc1cccc(CNC(=S)NC2CC2)c1	0	0	0	0	0	0

Bioassay records: PubChem, National Center for Advancing Translational Sciences (NCATS)
